Drawing on PubChem BioAssay (NCATS), this text covers Potency, activity change, negative = inhibition and activity, negative = inhibition for 13 molecules.

Unmarked numbers belong to inactive results. Records with an inconclusive call do not appear. The source made the active and inactive calls. Unless noted, calls come from the whole dose curve; as a rule, active = well fitted curve in either direction with a large enough effect (not every such curve was filed as active); inconclusive = small, poorly fitted or top-dose-only effect, or another doubt; inactive = flat fitted curve, though single readings scatter.

Test [1] deals with Lysosomal acid glucosylceramidase (Homo sapiens) (UniProt P04062). The test can be described thus: Glucocerebrosidase-p2 (AID 348; in the data active = potency below about 10 µM; note: potency is the fitted concentration of half-maximal effect). To be noted: purified GBA, blue fluorogenic substrate, 40 min. In outline:
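Normal human glucocerebrosidase (0.2 nM) with blue fluorogenic substrate (80 uM final) in citrate/phosphate pH 5.9 with 10mM sodium taurocholate, 0.01% tween-20; 40 min RT, NaOH/glycine stop; fluorescence Ex 365/Em 440; AC50 from a titration from 0.6 nM upwards.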

Test [2] is described as follows: AP1 Signaling Pathway (AID 357).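 Note: ME-180 reporter cells stimulated with EGF at its EC50 level; % is set by controls: 0 for no effect and ±100 for the full control effect.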 To be noted: ME-180 AP-1-bla reporter, EGF-induced, beta-lactamase ratio, 5 h; at 7.69 µM (top of the series) unless noted. The procedure, abridged: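 In this screen, ME-180 cells in Opti-MEM with 0.5% dialyzed FBS received EC50 EGF and compound titrations for 5 h. AP-1 reporter beta-lactamase was detected via CCF4 ratio, giving AC50 for positive and negative modulators.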

A short description of test [3]: NFAT Signaling Pathway (AID 444).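 Note: carbachol stimulus at about its EC50 of 1 µM final; % is set by controls: 0 for no effect and ±100 for the full control effect.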 To be noted: Jurkat NFAT-bla M1, carbachol, beta-lactamase ratio, 5 h; at 7.69 µM (top of the series) unless noted. The procedure, abridged: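 Jurkat cells with NFAT-driven β-lactamase reporter and co-expressed M1 receptor, stimulated with carbachol (final 1 uM, ~EC50), compound titration, 5 h at 37 °C. CCF4 loaded 1 h at RT; 460/530 nm ratio gave %activity and AC50.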

Test [4] is described as follows: Stat Signaling Pathway (AID 446).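 Note: ME-180 cervical cancer cells given 40 pM IL-6 alongside compound; SIE-controlled beta-lactamase reporter measured as 460/530 nm FRET emission ratio; % is set by controls: 0 for no effect and ±100 for the full control effect.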 The note with it: ME-180 (cervical carcinoma) SIE beta-lactamase reporter, IL-6 stimulated, 5 h; at 7.69 µM (top of the series) unless noted. The procedure, abridged: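 Normalization used AC90 stimulation (300 pM IL-6) and AC90 inhibition (125 nM pan-JAK inhibitor at 40 pM IL-6). The underlying signal is SIE-driven beta-lactamase in ME-180 cells after 5 h IL-6 exposure with compound.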

In test [5] the target is Glucocorticoid receptor (Homo sapiens) (UniProt P04150). As to the kind of experiment: GR-GFP Redistribution (AID 450;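 active = compounds whose dose series gives a full or clear partial fitted curve of increased nuclear translocation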; note: potency is the fitted concentration of half-maximal effect). To be noted: U2OS GR-GFP nuclear translocation, laser cytometry, 2 h.
Test [6] shares this target. As to the kind of experiment: GR-EFC Redistribution (AID 451; calls by dose curve; note: potency is the fitted concentration of half-maximal effect). The note with it: CHO-K1 GR-EFC translocation, beta-gal luminescence, 2 h. In outline: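 CHO-K1 cells expressing nuclear EA and GR-ED fragments of b-gal; compounds titrated up to 46 uM final, 2 h at 37 C. GR nuclear translocation read as complemented b-gal luminescence after 1 h RT detection.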
Test [7] deals with Mitogen-activated protein kinase 10 (Mus musculus) (UniProt Q61831). The test can be described thus: JNK3 AlphaScreen Assay (AID 530).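 Note: kinase came from lysate of stimulated human HepG2 cells; signal reports phosphorylation of biotinylated GST-cJun 1-79 at Ser73 with 10 µM ATP; % is set by controls: 0 for no effect and ±100 for the full control effect.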 To be noted: JNK3 lysate, c-Jun phosphorylation; series mostly up to 11.4 µM. In outline:
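Activity was read by AlphaScreen after JNK3-containing HepG2 lysate (cytokine pre-activated) phosphorylated biotinylated GST-cJun with 10 uM ATP at room temperature. Phospho-Ser73 cJun antibody with Protein-A acceptor beads provided detection.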
A general note: Alpha assays give light when donor and acceptor beads are brought close together.

The target in test [8] is 3',5'-cyclic-AMP phosphodiesterase 4B (Homo sapiens) (UniProt Q07343). As to the kind of experiment: qHTS Assay for Inhibitors of PDE-IV (AID 607; active = well fitted activation curve with a large enough effect in the main read-out, with a control signal flat, not every such curve was filed as active; note: % of control where 0% means no effect). The note with it: HEK293 ACTOne CNG channel cells, membrane potential fluorescence; series mostly up to 22.9 µM. The procedure, abridged:
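HEK293 ACTOne cells with CNG channel (1000/well), endogenous PDE4; membrane potential dye, compounds up to 22.9 uM final. Fluorescence Ex 535/Em 590; RO 20-1724 (100 uM final) as reference.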
On the technique in general: qHTS replaces the single test concentration by a dilution series.

Sequence of Lysosomal acid glucosylceramidase (Homo sapiens) (P04062 whole entry, looked up): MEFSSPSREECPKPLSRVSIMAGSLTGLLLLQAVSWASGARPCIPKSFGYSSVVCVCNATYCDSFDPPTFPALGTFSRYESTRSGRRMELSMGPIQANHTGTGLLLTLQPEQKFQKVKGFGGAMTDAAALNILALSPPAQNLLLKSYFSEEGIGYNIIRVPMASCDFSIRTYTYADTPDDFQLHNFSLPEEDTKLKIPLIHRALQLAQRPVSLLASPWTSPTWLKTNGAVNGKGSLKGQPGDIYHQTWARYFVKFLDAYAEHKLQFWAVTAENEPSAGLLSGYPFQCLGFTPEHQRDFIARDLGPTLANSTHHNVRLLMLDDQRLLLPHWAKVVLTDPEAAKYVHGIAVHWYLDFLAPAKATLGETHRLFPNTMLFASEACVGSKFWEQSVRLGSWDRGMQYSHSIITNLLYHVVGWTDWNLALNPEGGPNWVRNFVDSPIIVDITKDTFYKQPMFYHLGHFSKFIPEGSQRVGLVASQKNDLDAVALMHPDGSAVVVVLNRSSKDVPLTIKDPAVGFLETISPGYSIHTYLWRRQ
Sequence of Glucocorticoid receptor (Homo sapiens) (P04150 whole entry, looked up, the tested form may be a part): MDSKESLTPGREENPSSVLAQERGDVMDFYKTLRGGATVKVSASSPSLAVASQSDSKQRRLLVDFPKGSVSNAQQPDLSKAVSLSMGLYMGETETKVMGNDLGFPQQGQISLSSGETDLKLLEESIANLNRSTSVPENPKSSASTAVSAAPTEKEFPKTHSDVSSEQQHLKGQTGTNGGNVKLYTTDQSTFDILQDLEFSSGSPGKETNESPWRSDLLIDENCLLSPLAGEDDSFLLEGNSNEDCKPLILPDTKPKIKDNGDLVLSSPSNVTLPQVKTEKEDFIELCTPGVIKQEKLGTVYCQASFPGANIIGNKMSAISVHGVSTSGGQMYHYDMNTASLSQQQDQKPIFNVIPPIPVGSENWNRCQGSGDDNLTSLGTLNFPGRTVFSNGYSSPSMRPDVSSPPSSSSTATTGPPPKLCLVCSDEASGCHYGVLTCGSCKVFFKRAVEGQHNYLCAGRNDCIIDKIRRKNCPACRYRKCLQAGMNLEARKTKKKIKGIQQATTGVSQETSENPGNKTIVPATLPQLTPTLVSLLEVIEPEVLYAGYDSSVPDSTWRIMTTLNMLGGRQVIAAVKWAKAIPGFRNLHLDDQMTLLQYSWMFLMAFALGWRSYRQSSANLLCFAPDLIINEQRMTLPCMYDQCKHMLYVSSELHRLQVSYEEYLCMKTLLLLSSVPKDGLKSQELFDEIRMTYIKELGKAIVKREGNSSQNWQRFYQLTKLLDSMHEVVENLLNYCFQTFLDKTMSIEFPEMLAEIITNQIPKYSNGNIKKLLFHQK
Sequence of 3',5'-cyclic-AMP phosphodiesterase 4B (Homo sapiens) (Q07343 whole entry, looked up): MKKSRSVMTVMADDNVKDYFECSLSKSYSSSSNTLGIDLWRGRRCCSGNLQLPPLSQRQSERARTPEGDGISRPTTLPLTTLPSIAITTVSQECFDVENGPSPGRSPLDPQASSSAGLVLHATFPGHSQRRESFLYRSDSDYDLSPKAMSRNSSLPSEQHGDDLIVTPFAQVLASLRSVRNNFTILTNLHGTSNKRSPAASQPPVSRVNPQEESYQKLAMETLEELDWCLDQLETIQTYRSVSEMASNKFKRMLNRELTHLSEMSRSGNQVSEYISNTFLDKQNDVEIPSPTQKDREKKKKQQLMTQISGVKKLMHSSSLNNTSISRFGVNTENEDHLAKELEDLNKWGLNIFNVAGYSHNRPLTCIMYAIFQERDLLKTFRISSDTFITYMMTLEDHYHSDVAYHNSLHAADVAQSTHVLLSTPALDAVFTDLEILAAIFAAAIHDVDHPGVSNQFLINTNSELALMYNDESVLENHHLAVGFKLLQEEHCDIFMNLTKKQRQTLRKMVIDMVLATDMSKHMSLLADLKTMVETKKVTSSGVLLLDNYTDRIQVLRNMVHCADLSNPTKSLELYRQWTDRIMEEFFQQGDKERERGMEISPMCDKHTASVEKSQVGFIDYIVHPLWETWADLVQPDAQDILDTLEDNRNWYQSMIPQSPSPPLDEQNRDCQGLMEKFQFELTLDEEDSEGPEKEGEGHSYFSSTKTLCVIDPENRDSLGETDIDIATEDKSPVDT

Regarding `Cn1c(=O)c2c(ncn2CCSS(=O)(=O)O)n(C)c1=O`, the Potency in test [1] was above 11.4 µM; in test [5], above 46 µM; in test [6], above 9.22 µM. Besides, the activity change, negative = inhibition in test [2] was -0.109%; in test [3], 18.1%. In addition, in test [4], the activity, negative = inhibition was -2.16%. Also, the Potency entry in test [7] and in test [8] was “inactive” throughout.

Turning to `O=C(O)Cc1cccc2c(=O)cc(-c3ccccc3)oc12`, the values for the Potency in test [1], in test [5] and in test [6] were above 11.4 µM, above 46 µM and above 9.22 µM, respectively. For the same molecule, the activity change, negative = inhibition in test [2] was -1.49%; in test [3], -5.58%. Also, the activity, negative = inhibition in test [4] was -3.42%. Further, the Potency result in test [7] and in test [8] was “inactive” in each case.

For the molecule `Ic1ccc2c(c1)N(c1ccccc1)c1cc(Nc3ccc4nc5ccc(I)cc5[n+](-c5ccccc5)c4c3)ccc1N2`, the results for the Potency in test [1], in test [5] and in test [6] were 7.99 µM (active), above 46 µM and above 9.22 µM, respectively. Besides, the activity change, negative = inhibition in test [2] is -4%; in test [3], -3.73%. Moreover, the activity, negative = inhibition in test [4] is -4.86%. For the same molecule, the Potency entry in test [7] and in test [8] was “inactive” in each case.

With `O=C(O)c1cncc(C(=O)O)c1`, the values for the Potency in test [1], in test [5] and in test [6] were above 11.4 µM, above 46 µM and above 9.22 µM, respectively. For the same molecule, the activity change, negative = inhibition in test [2] is 1.97%; in test [3], 3.72%. In addition, the activity, negative = inhibition in test [4] is 6.17%. Moreover, the Potency result in test [7] and in test [8] was “inactive” each time.

As for `C[C@@H](CNC(N)=O)NC(N)=O`, the Potency in test [1] is above 11.4 µM; in test [5] it was above 46 µM; in test [6], above 9.22 µM. The figures for the activity change, negative = inhibition in test [2] and in test [3] were 4.39% and 12.2%, respectively. Further, the activity, negative = inhibition in test [4] was 5.82%. The Potency result in test [7] and in test [8] was “inactive” each time.

For `CC(C)[C@@H](C(=O)O)N1C(=O)c2ccccc2C1=O`, the results for the Potency in test [1], in test [5] and in test [6] were above 11.4 µM, above 46 µM and above 9.22 µM, respectively. The activity change, negative = inhibition in test [2] was -2.02%; in test [3] it was -8.21%. Besides, the activity, negative = inhibition in test [4] is 2.83%. In addition, the Potency entry in test [7] and in test [8] was “inactive” each time.

Consider `O=C(O)/C(Cc1ccnc2ccccc12)=N\O`, for which the Potency in test [1] is above 11.4 µM; in test [5], above 46 µM; in test [6] it was above 9.22 µM. In addition, the activity change, negative = inhibition in test [2] is -9.39%; in test [3], 0.364%. In addition, the activity, negative = inhibition in test [4] is 4.23%. Moreover, the Potency result in test [7] and in test [8] was “inactive” in each case.

Consider `C[N+]1(CCCC[N+]2(C)CCCCCCC2)CCCCCCC1`, for which the Potency in test [1] is above 11.4 µM; in test [5], above 46 µM; in test [6], above 9.22 µM. Further, the results for the activity change, negative = inhibition in test [2] and in test [3] were 0.612% and -24.9%, respectively. The activity, negative = inhibition in test [4] was -6.69%. The Potency entry in test [7] and in test [8] was “inactive” each time.

On to `CO[C@@H]1/C=C\O[C@]2(C)Oc3c(C)c(O)c4c(O)c(c(CN5CCN(C)CC5)c(O)c4c3C2=O)NC(=O)/C(C)=C\C=C[C@@H](C)[C@@H](O)[C@H](C)[C@@H](O)[C@H](C)[C@H](OC(C)=O)[C@@H]1C`, for which the results for the Potency in test [1], in test [5] and in test [6] were above 11.4 µM, above 46 µM and above 9.22 µM, respectively. Besides, the activity change, negative = inhibition in test [2] is -8.05%; in test [3] it was 7.34%. For the same molecule, the activity, negative = inhibition in test [4] is -6.61%. Moreover, the Potency result in test [7] and in test [8] was “inactive” throughout.

`[Cu].[NH-][C@H](CC(=O)O)C(=O)O.[NH-][C@H](CC(=O)O)C(=O)O`: the figures for the Potency in test [1], in test [5] and in test [6] were above 11.4 µM, above 46 µM and above 9.22 µM, respectively. Further, the activity change, negative = inhibition is 5.72% in test [2] and 8.79% in test [3]. The activity, negative = inhibition in test [4] was 13.3%. The Potency result in test [7] and in test [8] was “inactive” in each case.

Consider `Cc1cc2ncn(CC(=O)O)c2cc1C`, for which the Potency was above 11.4 µM in test [1], above 46 µM in test [5] and above 9.22 µM in test [6]. The activity change, negative = inhibition in test [2] is -4.54%; in test [3], 1.45%. In addition, the activity, negative = inhibition in test [4] was 8.76%. Further, the Potency entry in test [7] and in test [8] was “inactive” throughout.

As to `CC(=O)c1ccc(O)c(CN(C2CCCCC2)C2CCCCC2)c1O`, the Potency in test [1] is above 11.4 µM; in test [5] it was above 46 µM; in test [6], above 9.22 µM. Further, the activity change, negative = inhibition in test [2] was -2.68%; in test [3] it was 16%. In addition, the activity, negative = inhibition in test [4] was -1.55%. Also, the Potency entry in test [7] and in test [8] was “inactive” each time.

`CNC[C@@H](SC)c1ccc(O)c(O)c1`: the values for the Potency in test [1], in test [5] and in test [6] were above 11.4 µM, above 46 µM and above 9.22 µM, respectively. Also, the values for the activity change, negative = inhibition in test [2] and in test [3] were 1.24% and 7.41%, respectively. In test [4], the activity, negative = inhibition was 21%. For the same molecule, the Potency entry in test [7] and in test [8] was “inactive” throughout.
